In PubChem BioAssay (NCATS):
Several values for one entry are separate records, joined by “and”; a condition that tells them apart may be missing. Equal entries are not always repeated. Inconclusive results are not listed. Activity calls are given as the source filed them. Unless noted, no rule for the calls is given here.

Experiments:
[1] = qHTS profiling of the MIPE4 collection as inhibitors of Plasmodium falciparum (DD2) proliferation (AID 743345); settings: P. falciparum Dd2 in erythrocytes, SYBR Green DNA, 72 h; at 28.5 µM (top of the series) unless noted
How it was run: (§1)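 Erythrocytes infected with P. falciparum (0.3% parasitemia, 2.5% hematocrit) incubated with compounds 72 h at 37 C, 5% CO2. Lysis with saponin/Triton buffer containing SYBR Green I, overnight at room temperature in the dark; DNA fluorescence (485/535 nm) normalised to 0.29 uM artemisinin and DMSO.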

[2] = qHTS profiling of the MIPE4 collection as inhibitors of Plasmodium falciparum (DD2) proliferation (Rep 2) (AID 743346); settings: P. falciparum Dd2 in erythrocytes, SYBR Green DNA, 72 h; at 28.5 µM (top of the series) unless noted
How it was run: as §1

[3] = qHTS profiling of the MIPE4 collection as inhibitors of Plasmodium falciparum (HB3) proliferation (AID 743347);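 also: plate controls were DMSO vehicle wells for no effect and artemisinin wells for full effect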; settings: P. falciparum HB3 in erythrocytes, SYBR Green DNA, 72 h; at 28.5 µM (top of the series) unless noted
How it was run: as §1

[4] = High-throughput drug toxicity screening in the BPDCN cell line Gen2.2 (AID 1224824); settings: Gen2.2 BPDCN cells; at 45.8 µM (top of the series) unless noted;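 also: cells exposed to compounds for 48 h before reading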
How it was run: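 Gen2.2, 500 cells/well, phenol red-free RPMI/10% FBS/Pen-Strep; 48 h cpd, 37 °C/5% CO2; CTG lum, 15 min RT. Norm: DMSO = 100%, bortezomib 9.2 uM final = 0%.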

[5] = High-throughput drug toxicity screening in the BPDCN cell line Cal-1 (AID 1224825); settings: Cal-1 BPDCN cell viability, qHTS; at 45.8 µM (top of the series) unless noted
How it was run: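 Exponentially growing Cal-1 cells, 500 per well in phenol red-free RPMI with 10% FBS, were exposed to compounds for 48 h at 37 °C, 5% CO2. Viability was read by CellTiter-Glo luminescence and normalised to DMSO (100%) and 9.2 uM bortezomib (0%).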

[6] = qHTS assay for measurement of the activity of small molecule inhibitors on Zika virus induced Caspase-3 activity in human iPSC derived neural progenitor cells (hNPCs) (AID 1224857; active = well fitted curve in the direction sought with a large enough effect; an effect the other way counts as inactive or inconclusive; also: % of control where 0% means no effect; nearly all actives have a fitted effect of over 65% in size)
How it was run: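 After overnight (16–20 h) culture at 350 cells/well, hNPCs get compound, then ZIKV 2 FFU/cell one hour later. Six hours on, Caspase-Glo 3/7 is added and luminescence measured.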

[7] = qHTS assay for measurement of the activity of small molecule inhibitors on Zika virus induced Caspase-3 activity in human astrocytoma cells (AID 1224859; active = well fitted curve in the direction sought with a large enough effect; an effect the other way counts as inactive or inconclusive;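 also: plate controls were ZIKV-infected untreated cells for no effect and uninfected cells for full effect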)
How it was run: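 Inhibition of Zika-induced caspase-3/7 activity: SNB-19 cells, 1 h compound pretreatment, ZIKV 2 FFU/cell for 6 h at 37 C, Caspase-Glo luminescence read-out.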

[8] = qHTS Screen of the MIPE 4.0 Collection Against Ewings Sarcoma (TC71) (AID 1259253; active = well fitted curve in the direction sought with a large enough effect; an effect the other way counts as inactive or inconclusive; also: nearly all actives have a fitted effect of over 40% in size; also: potency is read from the fitted curve at half-maximal effect)
How it was run: (§2)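 Measured: ATP luminescence (CellTiter-Glo) 10 min after reagent addition, following 48 h drug treatment. Relative luciferase units converted to percent activity, with no-cell wells as full and DMSO wells as zero inhibition.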

[9] = qHTS Screen of the MIPE 4.0 Collection Against Ewings Sarcoma (TC32) (AID 1259256; active = well fitted curve in the direction sought with a large enough effect; an effect the other way counts as inactive or inconclusive; also: nearly all actives have a fitted effect of over 45% in size; also: potency is read from the fitted curve at half-maximal effect)
How it was run: as §2

[10] = P-glycoprotein substrates identified in KB-8-5-11 adenocarcinoma cell line, qHTS therapeutic library screen (AID 1346987; active = well fitted curve in the direction sought with a large enough effect; an effect the other way counts as inactive or inconclusive; also: nearly all actives have a fitted effect of over 65% in size; also: potency is read from the fitted curve at half-maximal effect)
How it was run: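 Steps: plate 500 KB-8-5-11 cells/well in DMEM + 10% FCS (colchicine removed); pin compounds in dose-response; incubate 72 h, 37 degree C, 5% CO2; add CellTiter-Glo, 5 min; read luminescence.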

[11] = qHTS profiling of the MIPE4 collection as inhibitors of Plasmodium falciparum (3D7) proliferation (AID 743344);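 also: scaled between DMSO vehicle wells and 0.29 µM artemisinin as full inhibition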; settings: P. falciparum 3D7 in erythrocytes, SYBR Green DNA fluorescence, 72 h; at 28.5 µM (top of the series) unless noted
How it was run: as §1

[12] = qHTS Screen of the MIPE 4.0 Collection Against Ewings Sarcoma (EW8) (AID 1259255; active = well fitted curve in the direction sought with a large enough effect; an effect the other way counts as inactive or inconclusive; also: nearly all actives have a fitted effect of over 35% in size; also: potency is read from the fitted curve at half-maximal effect;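 as to viability: 100% = DMSO-treated cells and 0% = medium-only wells without cells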)
How it was run: as §2

[13] = Identifying Small Molecule Inhibitors of Pancreatic Cancer Stem Cells (SN12C, Adherent) (AID 1259358; active = well fitted curve in the direction sought with a large enough effect; an effect the other way counts as inactive or inconclusive;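 also: cell survival measured after 48 h of compound exposure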; also: potency is read from the fitted curve at half-maximal effect)
How it was run: (§3)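 After a 4 h attachment period, compounds were pinned into wells and cultures held 48 h under standard incubator conditions. Viability was then measured as CellTiter-Glo luminescence following 10 min at room temperature.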

[14] = Identifying Small Molecule Inhibitors of Pancreatic Cancer Stem Cells (A278, Adherent) (AID 1259361; active = well fitted curve in the direction sought with a large enough effect; an effect the other way counts as inactive or inconclusive; also: nearly all actives have a fitted effect of over 35% in size;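 as to viability (% of control): 100% = DMSO-treated cells and 0% = cell-free media-only wells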)
How it was run: as §3

[15] = Identifying Small Molecule Inhibitors of Pancreatic Cancer Stem Cells (Panc1, Adherent) (AID 1259362; active = well fitted curve in the direction sought with a large enough effect; an effect the other way counts as inactive or inconclusive;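 also: compound exposure lasted 48 h before the viability read; plate controls were DMSO-treated cells for no effect and cell-free media wells for full effect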); settings: Potency: viability
How it was run: as §3

[16] = P-glycoprotein substrates identified in KB-3-1 adenocarcinoma cell line, qHTS therapeutic library screen (AID 1346986; active = well fitted curve in the direction sought with a large enough effect; an effect the other way counts as inactive or inconclusive; also: nearly all actives have a fitted effect of over 60% in size)
How it was run: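 Resistance attributable to P-gp was assessed by comparing AC50 in KB-8-5-11 with parental KB-3-1 and by tariquidar reversal. Cells were exposed 72 h and viability read by CellTiter-Glo.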

[17] = qHTS assay to identify small molecule inhibitors of chordoma cells - UCH-2 (AID 1259356; active = well fitted curve in the direction sought with a large enough effect; an effect the other way counts as inactive or inconclusive; also: % is scaled to controls: 0 for no effect and ±100 for the full control effect)

SMILES | parasite growth remaining, % of DMSO control (lower = more inhibition) [1] | parasite growth, % of control (lower = inhibition) [2] | growth, % of control [3] | cell viability, % of control (lower = more cytotoxic) [4] | viability (% of control) [5] | Potency [6] | Potency [7] | Potency [8] | Potency [9] | Potency [10] | parasite growth, % of DMSO control [11] | Potency [12] | Potency [13] | IC50 (viability decrease) [14] | Potency [15] | Potency [16] | outcome [17]
Cc1ccn(-c2ccc(-c3ncco3)cc2)c(=O)c1-c1ccc2nc(N)ncc2c1 | 78.6% | 56.7% | 72.3% | 316% | 62.2% | inactive | inactive | 16.6 µM (active) | 3.72 µM (active) | inactive |  |  |  |  |  |  | 
C=C1C(=O)OC2C=C(C)CCC=C(C)CCC12 (stereo unspecified) | 104% | 108% | 559% | 10.5% | 11.5% | inactive | inactive |  | 20.9 µM (active) | inactive | 238% | 23.5 µM (active) |  |  |  |  | 
C[C@H]1[C@H](NC(=O)C(=NOC(C)(C)C(=O)O)c2csc(N)n2)C(=O)N1S(=O)(=O)O |  |  |  | 120% | 121% | inactive | inactive | inactive |  |  |  | inactive |  |  |  |  | 
N#C[C@H]1C[C@H]2C[C@@H]2N1C(=O)[C@@H](N)C12CC3CC(CC(O)(C3)C1)C2 | 103% | 97% | 69.2% | 112% | 100% | inactive | inactive |  | 16.6 µM (active) |  |  |  |  |  |  |  | 
OC[C@H]1O[C@@H](n2cnc3c2NC=NC[C@@H]3O)C[C@H]1O |  | 146% | 97.8% | 188% | 109% | inactive | inactive |  |  | inactive | 81.4% |  | inactive | 20.9 µM (active) | inactive |  | 
O=c1cc(CN2CCOCC2)occ1OCCCCCSc1ccnc2cc(C(F)(F)F)ccc12 | 56.7% | 33.6% |  | 186% | 75.4% | inactive | inactive |  | 18.7 µM (active) | 10.3 µM (active) | 36.7% |  |  |  | inactive |  | 
COc1cccc2c1CCCC2CCCN1CCN(C2CCCCC2)CC1 (stereo unspecified) | 54.8% | 16.3% | 5.02% | 165% | 11.1% | inactive | inactive |  |  |  | 6.86% |  | 16.6 µM (active) | 16.6 µM (active) |  |  | 
CS(=O)c1ccc(-c2nc(-c3ccc(F)cc3)c(-c3ccncc3)[nH]2)cc1 (stereo unspecified) |  |  | 7.77% [at 57.5 µM] | 41.2% [at 92.2 µM] | 14.2% [at 92.2 µM] | inactive | inactive |  |  | inactive | 19.5% [at 57.5 µM] |  | inactive | inactive |  | inactive | 
COCCCCC(=NOCCN)c1ccc(C(F)(F)F)cc1 | 56.9% | 49% | 47.6% | 56% | 88.3% | inactive | inactive |  |  | 20.9 µM (active) | 47.6% |  |  |  |  |  | inactive
N[C@@]1(C(=O)O)CS(=O)(=O)[C@H]2[C@H](C(=O)O)[C@H]21 | 88.4% | 112% |  | 78.4% | 76% | inactive | inactive |  | 18.7 µM (active) | inactive | 57.1% |  |  |  |  |  | 
N#Cc1ccc(NC(=O)Nc2ccccc2Br)c2n[nH]nc12 | 65.9% | 21.8% | 7.81% | 183% | 14.7% | inactive | inactive |  |  | inactive | 7.67% |  | inactive |  | inactive |  | 
O=C(N[C@@H](c1ccccc1)[C@@H]1CCCCN1)c1cccc(C(F)(F)F)c1Cl | 8.97% | 26.8% |  | 87.4% | 24.7% | inactive | inactive |  |  | inactive | 9.06% |  | inactive |  |  |  | 
CN(C[C@@H]1COCCO1)S(=O)(=O)Nc1ccc2ccc3ncc(-c4cnn(C)c4)cc3c(=O)c2c1 | 47.9% | 21.5% |  | 12.9% | 7.57% | inactive | inactive |  |  | 18.7 µM (active) and 18.4 µM (active) | 13.4% | 18.7 µM (active) |  |  |  |  | 
C=C1C(=O)OC(CCCCCCCC)C1C(=O)O (stereo unspecified) | 76.2% | 62.9% | 61.5% | 15.6% | 98% | inactive | inactive |  | 26.4 µM (active) |  | 50.6% |  |  |  |  |  | 
CC[C@H]1OC(=O)[C@H](C)C(=O)[C@H](C)[C@@H](O[C@H]2O[C@H](C)C[C@H](N(C)C)[C@@H]2O)[C@](C)(OC)C[C@@H](C)C(=O)[C@H](C)[C@H]2N(CCCCn3cnc(-c4cccnc4)c3)C(=O)O[C@]12C | 14.5% | 32.9% |  | 122% | 93.6% | inactive | inactive |  | 16.6 µM (active) |  | 5.78% | 20.9 µM (active) |  |  |  |  | 
CC(C)C(C)C=CC(C)C1CCC2C3=CC=C4CC(O)CCC4(C)C3CCC21C (stereo unspecified) | 102% | 92.8% | 98% | 136% | 127% | inactive | inactive |  | inactive | inactive |  | inactive |  |  |  |  | 
O=C(O)C(O)Cc1ccc(O)c(O)c1 (stereo unspecified) | 79.5% | 65.6% | 106% | 94.8% | 105% | inactive | inactive |  | inactive | inactive | 102% |  |  |  |  |  | 
COc1ccc2c(Oc3ccc(NC(=O)c4c(C)n(CC(C)(C)O)n(-c5ccccc5)c4=O)nc3)ccnc2c1 | 18.1% | 37% | 8.88% | 29.7% | 17.2% | inactive | inactive |  | 18.7 µM (active) | inactive | 9.27% |  |  |  |  |  | 
CCC(=O)NC[C@H](Cc1ccc(OCCc2nc(-c3ccccc3)oc2C)cc1)NC(C)=CC(=O)c1ccc(C(F)(F)F)cc1 | 7.84% | 21.5% |  | 96.4% | 5.56% | inactive | inactive |  |  | inactive | 6.82% |  |  |  |  | inactive | 
